PubChem BioAssay (NCI)
About 79,000 compounds went through this panel and 15% of them were active in at least one assay; those are over-represented in the sample as a whole. Activity calls are given as the source filed them. No stated cut-off is given here; in the data, active means growth inhibition above about 70%; inactive means the rest.

How the values were obtained:
[1] = NCI Yeast Anticancer Drug Screen. Data for the rad52 strain (AID 147);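 further: 0% = growth of vehicle-treated control cultures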; conditions: S. cerevisiae rad52 mutant growth inhibition, stronger effect = higher value
Procedure, shortened: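 Compounds are applied to a genetically defined yeast strain lacking normal DNA damage repair, and inhibition of growth is expressed relative to cultures given vehicle only.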

[2] = NCI Yeast Anticancer Drug Screen. Data for the wt1 strain (AID 149);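 further: 0% = growth of vehicle-treated wt1 cultures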; conditions: S. cerevisiae wt1 strain (SPY 50644) growth inhibition, stronger effect = higher value
Procedure, shortened: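 wt1 yeast, compound-treated; % growth inhibition vs vehicle control.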

[3] = NCI Yeast Anticancer Drug Screen. Data for the rad50EPP+ strain (AID 151);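 further: 0% = growth of vehicle-treated control cultures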; conditions: S. cerevisiae rad50 mutant strain, stronger effect = higher value
Procedure, shortened: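 Compounds were applied to the rad50EPP+ yeast strain, which bears a defined DNA repair alteration, and growth inhibition was determined relative to vehicle-treated cultures.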

[4] = NCI Yeast Anticancer Drug Screen. Data for the mgt1 strain (AID 153); conditions: S. cerevisiae mgt1 mutant growth inhibition, stronger effect = higher value
Procedure, shortened: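 Strain: mgt1 yeast, one of a set carrying defined DNA damage repair or cell cycle control alterations. Compound-treated growth compared with vehicle.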

[5] = NCI Yeast Anticancer Drug Screen. Data for the rad50 strain (AID 155);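 further: 0% = growth of vehicle-only cultures of the same strain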; conditions: S. cerevisiae rad50 strain growth inhibition, stronger effect = higher value
Procedure, shortened: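 Genetically altered yeast (DNA repair pathway); compound treatment; growth inhibition vs vehicle ctrl.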

[6] = NCI Yeast Anticancer Drug Screen. Data for the mec2-1 strain (AID 157); conditions: S. cerevisiae mec2-1 strain, stronger effect = higher value
Procedure, shortened: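 Strain: mec2-1 (DNA repair/cell cycle alteration). Compound exposure, then growth measured; inhibition expressed relative to vehicle.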

[7] = NCI Yeast Anticancer Drug Screen. Data for the rad14 strain (AID 159);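 further: 0% = growth of vehicle-treated control cultures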; conditions: S. cerevisiae rad14 strain growth inhibition, stronger effect = higher value
Procedure, shortened: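 Test compounds were applied to a repair-deficient yeast strain. Its growth was then compared with that of cultures given vehicle alone, and inhibition was expressed relative to those controls.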

[8] = NCI Yeast Anticancer Drug Screen. Data for the sgs1 mgt1 strain (AID 161);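 further: 0% = growth of cultures given vehicle only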; conditions: S. cerevisiae sgs1 mgt1 strain, stronger effect = higher value
Procedure, shortened: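 Inhibition of yeast growth, normalised to vehicle-treated controls, is reported for a strain bearing genetic alterations in DNA damage repair.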

[9] = NCI Yeast Anticancer Drug Screen. Data for the CLN2oe strain (AID 163);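 further: 0% = growth of vehicle-only control cultures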; conditions: S. cerevisiae CLN2oe strain, stronger effect = higher value
Procedure, shortened: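 Growth of a genetically modified yeast strain is measured after compound exposure and compared with cultures given vehicle alone.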

[10] = NCI Yeast Anticancer Drug Screen. Data for the cln2 rad14 strain (AID 165);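 further: 0% = growth equal to vehicle treated cultures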; conditions: S. cerevisiae cln2 rad14 strain, stronger effect = higher value
Procedure, shortened: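 Compounds are applied to the cln2 rad14 yeast strain, and growth is then compared with that of vehicle-treated cultures to give inhibition.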

[11] = NCI Yeast Anticancer Drug Screen. Data for the bub3 strain (AID 167); conditions: S. cerevisiae bub3 mutant strain, stronger effect = higher value
Procedure, shortened: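 Yeast carrying a defined mutation is treated with each compound, and growth is compared with that of vehicle-exposed cells to give inhibition.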

[12] = NCI Yeast Anticancer Drug Screen. Data for the wt2 strain (AID 169);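 further: 0% = growth of vehicle-treated yeast cultures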; conditions: S. cerevisiae wt2 strain growth inhibition, stronger effect = higher value
Procedure, shortened: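 This strain belongs to a panel of yeast strains with defined genetic alterations in DNA damage repair or cell cycle control. Compounds are applied, and growth inhibition is measured against vehicle-treated cultures.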

[13] = NCI Yeast Anticancer Drug Screen. Data for the mlh1 strain (AID 171);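 further: 0% = growth of vehicle-treated control cultures of the same strain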; conditions: S. cerevisiae mlh1 strain growth inhibition, stronger effect = higher value
Procedure, shortened: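 Growth of the mutant yeast strain after compound exposure, expressed as inhibition relative to vehicle-only controls.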

[14] = NCI Yeast Anticancer Drug Screen. Data for the sgs1 strain (AID 173);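 further: 0% = growth of vehicle-only control cultures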; conditions: S. cerevisiae sgs1 mutant, stronger effect = higher value
Procedure, shortened: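 Growth of a yeast strain bearing a defined genetic alteration is measured after compound treatment. Inhibition is expressed relative to vehicle-only controls.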

[15] = NCI Yeast Anticancer Drug Screen. Data for the mlh1 rad18 strain (AID 175); conditions: S. cerevisiae mlh1 rad18 strain growth inhibition, stronger effect = higher value
Procedure, shortened: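 Read-out is yeast growth inhibition, calculated against vehicle-only controls. The compound was applied to a strain engineered with DNA damage repair alterations.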

[16] = NCI Yeast Anticancer Drug Screen. Data for the rad18 strain (AID 177); conditions: S. cerevisiae rad18 mutant growth inhibition, stronger effect = higher value
Procedure, shortened: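 Growth of the mutant yeast strain after compound exposure, normalised to vehicle-only cultures.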

[17] = at 5.0 µM (retest, dose inferred, filed as 0.5)
[18] = at 50.0 µM (retest, dose inferred, filed as 5.0)

Measured: growth inhibition

CN(C)c1nc(=Nc2cccc(Cl)c2)ss1
active: [1]; at 11.0 µM 89% | [1]; at 33.0 µM 99% | [1]; at 100.0 µM 99% | [2]; at 33.0 µM 99% | [2]; at 100.0 µM 99% | [3]; at 11.0 µM 92% | [3]; at 33.0 µM 99% | [3]; at 100.0 µM 99% | [4]; at 11.0 µM 98% | [4]; at 33.0 µM 99% | [4]; at 100.0 µM 99% | [5]; [17] 75% | [5]; at 11.0 µM 89% | [5]; at 33.0 µM 99% | [5]; [18] 99% | [5]; at 50.0 µM 99.5% | [5]; at 100.0 µM 99% | [6]; at 11.0 µM 96% | [6]; at 33.0 µM 100% | [6]; [18] 99% | [6]; at 50.0 µM 99.7% | [6]; at 100.0 µM 100% | [7]; at 11.0 µM 97% | [7]; at 33.0 µM 99% | [7]; at 100.0 µM 99% | [8]; [17] 90% | [8]; [18] 99% | [8]; at 50.0 µM 99.7% | [9]; at 11.0 µM 71% | [9]; at 33.0 µM 99% | [9]; at 100.0 µM 99% | [10]; [18] 99% | [10]; at 50.0 µM 99.4% | [11]; at 11.0 µM 98% | [11]; at 33.0 µM 99% | [11]; [18] 98% | [11]; at 50.0 µM 98.3% | [11]; at 100.0 µM 99% | [12]; at 11.0 µM 90% | [12]; at 33.0 µM 99% | [12]; at 100.0 µM 99% | [13]; at 11.0 µM 96% | [13]; at 33.0 µM 99% | [13]; at 100.0 µM 99% | [14]; at 11.0 µM 95% | [14]; at 33.0 µM 99% | [14]; at 100.0 µM 99% | [15]; [17] 89% | [15]; [18] 99% | [15]; at 50.0 µM 99.5% | [16]; at 11.0 µM 97% | [16]; at 33.0 µM 99% | [16]; at 100.0 µM 99%
inactive: [1]; at 1.2 µM 7% | [1]; at 3.7 µM 34% | [2]; at 1.2 µM 7% | [2]; at 3.7 µM 20% | [2]; at 11.0 µM 63% | [3]; at 1.2 µM 9% | [3]; at 3.7 µM 42% | [4]; at 1.2 µM 9% | [4]; at 3.7 µM 47% | [5]; at 1.2 µM 5% | [5]; at 3.7 µM 32% | [6]; at 1.2 µM 11% | [6]; at 3.7 µM 28% | [6]; [17] 56% | [7]; at 1.2 µM 6% | [7]; at 3.7 µM 30% | [9]; at 1.2 µM -5% | [9]; at 3.7 µM 11% | [10]; [17] 17% | [11]; at 1.2 µM 1% | [11]; at 3.7 µM 28% | [11]; [17] 69% | [12]; at 1.2 µM 9% | [12]; at 3.7 µM 32% | [13]; at 1.2 µM 11% | [13]; at 3.7 µM 50% | [14]; at 1.2 µM 15% | [14]; at 3.7 µM 52% | [16]; at 1.2 µM 12% | [16]; at 3.7 µM 48%

CCCC/C=C/C(C)(C(=O)OCC)C(=O)OCC
inactive: [1]; at 1.2 µM -5% | [1]; at 3.7 µM -5% | [1]; at 11.0 µM -1% | [1]; at 33.0 µM 4% | [1]; at 100.0 µM 22% | [2]; at 1.2 µM -5% | [2]; at 3.7 µM -5% | [2]; at 11.0 µM -5% | [2]; at 33.0 µM -7% | [2]; at 100.0 µM 3% | [3]; at 1.2 µM -3% | [3]; at 3.7 µM 0% | [3]; at 11.0 µM 4% | [3]; at 33.0 µM 9% | [3]; at 100.0 µM 16% | [4]; at 1.2 µM -4% | [4]; at 3.7 µM -4% | [4]; at 11.0 µM -4% | [4]; at 33.0 µM -2% | [4]; at 100.0 µM 16% | [5]; at 1.2 µM -6% | [5]; at 3.7 µM -5% | [5]; [17] 10% | [5]; at 11.0 µM -1% | [5]; at 33.0 µM 0% | [5]; [18] 8% | [5]; at 50.0 µM -6.4% | [5]; at 100.0 µM 19% | [6]; at 1.2 µM -2% | [6]; at 3.7 µM -4% | [6]; [17] 3% | [6]; at 11.0 µM -1% | [6]; at 33.0 µM 5% | [6]; [18] 16% | [6]; at 50.0 µM 26.9% | [6]; at 100.0 µM 25% | [7]; at 1.2 µM -5% | [7]; at 3.7 µM -5% | [7]; at 11.0 µM -1% | [7]; at 33.0 µM 3% | [7]; at 100.0 µM 15% | [8]; [17] 0% | [8]; [18] 51% | [8]; at 50.0 µM 37.6% | [9]; at 1.2 µM -3% | [9]; at 3.7 µM -7% | [9]; at 11.0 µM -8% | [9]; at 33.0 µM -1% | [9]; at 100.0 µM 12% | [10]; [17] -6% | [10]; [18] 32% | [10]; at 50.0 µM 58.5% | [11]; at 1.2 µM -6% | [11]; at 3.7 µM -5% | [11]; [17] -2% | [11]; at 11.0 µM -6% | [11]; at 33.0 µM -1% | [11]; [18] 12% | [11]; at 50.0 µM 67.8% | [11]; at 100.0 µM 19% | [12]; at 1.2 µM -4% | [12]; at 3.7 µM -4% | [12]; at 11.0 µM -6% | [12]; at 33.0 µM -4% | [12]; at 100.0 µM 14% | [13]; at 1.2 µM -4% | [13]; at 3.7 µM -3% | [13]; at 11.0 µM -1% | [13]; at 33.0 µM 5% | [13]; at 100.0 µM 29% | [14]; at 1.2 µM -3% | [14]; at 3.7 µM -1% | [14]; at 11.0 µM 3% | [14]; at 33.0 µM 6% | [14]; at 100.0 µM 38% | [15]; [17] 11% | [16]; at 1.2 µM -4% | [16]; at 3.7 µM 1% | [16]; at 11.0 µM 6% | [16]; at 33.0 µM 13% | [16]; at 100.0 µM 35%
active: [15]; [18] 81% | [15]; at 50.0 µM 70.2%
